About 25 (2%) of roughly 1,400 compounds were called active. Roughly 19% stayed inconclusive and do not appear here. Only a sample is shown. Values without a mark were called inactive. The call rests on the fitted dose curve; in most records, active means well fitted inhibition curve with a large enough effect; inconclusive means small, poorly fitted or top-dose-only effect; inactive means flat fitted curve, though single readings scatter.
Experiment: Nrf2 qHTS screen for inhibitors: A549 ARE-Fluc Cytotoxicity Counterscreen for Hit Validation
Details: A549 ARE-Fluc cells; series mostly up to 46.1 µM; activity change, negative = cytotoxicity: at the top concentration
Text: Nrf2 is a transcription factor that maintains cellular redox homoestasis and protects cells from xenobiotics. Nrf2 binds to the antioxidant response element (ARE) to induce gene expression of a broad spectrum of genes that encode for antioxidants. […] Finding a small molecule that act as an inhibitor of Nrf2 function would represent a novel therapeutic target that could lead to improvement in survival of patients undergoing chemo- and/or radio- therapy.
In collaboration with the Biswal laboratory, a cell based, luminescence assay (BugLite) was developed to detect the Nrf2 activity using the A549 ARE_Fluc cells (AID 504648). This assay was coupled with a fluorescence based (CellTiter Fluor) cytotoxicity assay to identify and exclude toxic compounds. This coupled assay was used to evaluate selected compounds for hit validation. The data herein is the result of the CellTiter Fluor assay where decrease in fluorescence signal = cytotoxicity. Inactivity is the desired outcome for this assay.
NIH Chemical Genomics Center [NCGC]
NIH Molecular Libraries Probe Centers Network [MLPCN]
Assay Submitter (PI): Shyam Biswal, Johns Hopkins University
[1] Shibata T., et al., Genetic alteration of Keap1 confers constitutive Nrf2 activation and resistance to chemotherapy in gallbladder cancer. Gastroenterology, 2008.
[2] Sjoblom T., et al., The consensus coding sequences of human breast and colorectal cancers. Science, 2006.
Five uL of cell suspension was dispensed into 1536-well white TC-treated plate using the Kalypsys dispenser to achieve a density of 5000 cells/well in all columns except column 1. The plates were incubated at 37deg C at 5% CO2 for 2 hours before 23 nL of compounds were added with the Kalypsys pin tool equipped with a 1,536-pin array. The control compounds Budesonide and Staurosporine were added at a concentration of 2mM. Budesonide was also added as a 1:10 titration, starting at 200uM, to achieve the dose-response control signal. The plates were incubated for 18-24 hour at 37deg C, 5% CO2 followed by a 5ul addition of 5% FBS OPTI-MEM growing media in column 1 as negative control. One microliter of 5x CellTiter Fluor (Promega) was added to each well and the assay plates were incubated at 37deg C, 5% CO2 for 30 minutes. The fluorescence signal was read using the PerkinElmer ViewLux plate reader (Ex = 405 nm /Em = 525 nm) for a 3 second exposure. After the signal was taken, 3 uL of 3x BugLite was dispensed into all wells. The plates were then incubated at room temperature for 15 minutes. A second ViewLux read (40 sec exposure) was performed to detect the luminescence signal. Cytotoxicity was assessed through the first fluorescent read while biochemical activity against Nrf2 was measured in the luminescent read. The data was normalized to the positive and negative controls.
On the % scale 0 is the no-effect control and ±100 the full control effect.

| SMILES | activity change, negative = cytotoxicity | outcome |
| --- | --- | --- |
| CCC(C)N1C(=O)S/C(=C/c2ccc(Sc3nc4ccccc4[nH]3)o2)C1=O (stereo unspecified) | -29.1% |  |
| CC(C)(C)c1ccc(Oc2ccc(N)cc2)cc1 | -24% |  |
| CCOc1ccc(S(=O)(=O)N2CCCCC2)cc1NC(=O)CN1CCCC1c1cccs1 (stereo unspecified) | -3.35% |  |
| O/N=C(\C[n+]1ccccc1)c1ccc(Br)cc1 | -11.6% |  |
| COc1ccc(C(=O)C[n+]2ccc(N)c(C)c2C)cc1 | -28.1% |  |
| Cc1csc[n+]1CCC1CCCCC1 | -0.656% |  |
| CCCCNc1nc2c(c(=O)n(C)c(=O)n2C)n1Cc1cccc(OC)c1 | -14.8% |  |
| COc1cccc(-c2nc(CS(=O)(=O)CC(=O)N3CCN(c4cc(C)ccc4C)CC3)c(C)o2)c1 | -29.3% |  |
| CC(C)Cn1c(N)c(C(=O)COC(=O)CN2C(=O)C3CC=CCC3C2=O)c(=O)n(C)c1=O (stereo unspecified) | -2.49% |  |
| O=C1C=C(c2ccnc3cc(Cl)ccc23)C[C@@H](c2ccc3c(c2)OCO3)C1 | -4.05% |  |
| CN(Cc1cccnc1)C(=O)c1cc(COc2ccc3ncccc3c2)on1 | -6.55% |  |
| Cc1ccc(NS(=O)(=O)c2cccs2)cc1S(=O)(=O)N1CCCCCC1 | -5.52% |  |
| CC(=O)OC(C)C[N+](C)(C)C (stereo unspecified) | -23.7% |  |
| Cn1nccc1C(=O)NC1CCCc2c1cnn2-c1ccc(F)cc1F (stereo unspecified) | 0.272% |  |
| COCCn1c(SCC(=O)Nc2ccccc2F)nc2c(c1=O)SCC2 | 0.723% |  |
| CC(=O)N1c2ccc(S(=O)(=O)N3CCCC(C(=O)Nc4cccc(Cl)c4)C3)cc2CC1C (stereo unspecified) | -14.6% |  |
| CC1CCCN(S(=O)(=O)c2ccc(C(=O)Nc3nnc(-c4ccncc4)o3)cc2)C1 (stereo unspecified) | -25.8% |  |
| CC(=O)N1CCCc2cc(S(=O)(=O)N3CCCC(C(=O)N4CCN(c5cccc(Cl)c5)CC4)C3)ccc21 (stereo unspecified) | -11% |  |
| O=C(CN1C(=O)c2ccccc2S1(=O)=O)N1CCc2ccccc21 | -2.66% |  |
| CC1(C)O[C@@H]2CC3C4C[C@H](F)C5=CC(=O)C=CC5(C)C4C(O)CC3(C)[C@]2(C(=O)CO)O1 (stereo partly specified) | -14.4% |  |
| Cc1ccc(NC(=O)C2CC(=O)N(c3ccc4c(c3)OCCO4)C2)cc1S(=O)(=O)N1CCCCCC1 (stereo unspecified) | -20.8% |  |
| C=CCC1(CC=C)CCCN1C(=O)c1cc(COc2ccc(-n3cncn3)cc2)on1 | -4.31% |  |
| COc1ccc(CC(=O)Nc2nc(-c3ccc(F)c(F)c3)cs2)cc1OC | -8.52% |  |
| CC(C)(C)n1ncc2c(=O)n(Cc3ccc(C(=O)c4ccccc4)cc3)cnc21 | -5.96% |  |
| Brc1c(CSc2nncc3ccccc23)nc2ccccn12 | -11.6% |  |
| CCC(C)(C)c1ccc(Oc2ccc(NC(=O)COC(=O)C3=COCCO3)cc2)cc1 | -17.9% |  |

| SMILES | activity change, negative = cytotoxicity | outcome |
| --- | --- | --- |
| OCCCNc1nccc(-c2cc(Nc3cccc(Cl)c3)ncn2)n1 | -25.5% |  |
| CC(=O)N1c2ccc(S(=O)(=O)N3CCCC(C(=O)NCc4ccc(Cl)cc4)C3)cc2CC1C (stereo unspecified) | -5.54% |  |
| Cc1cc(C)c(-c2csc(NC(=O)CCCc3nc4ccccc4c(=O)[nH]3)n2)c(C)c1 | -24.1% |  |
| COc1ccc(CCNC(=O)c2ccc(CS(=O)(=O)c3ccc(Br)cc3)o2)cc1OC | -1.61% |  |
| Cc1cccc(N2CCN(C(=O)CCS(=O)(=O)c3ccc4c(c3)NC(=O)C(C)S4)CC2)c1C (stereo unspecified) | -21.8% |  |
| O=C(OCCOc1ccccc1Cl)c1cc(S(=O)(=O)N2CCCCC2)ccc1N1CCOCC1 | -6.85% |  |
| Cc1nc(N2CCOCC2)c2c(C)c(C(=O)Nc3ccc(C(F)(F)F)cc3)sc2n1 | -23.1% |  |
| Cc1ccc(S(=O)(=O)N2C[C@@H]3CCCC[C@@H]3[C@@H](C)[C@H]2c2cn(Cc3ccccc3)c3ccc(F)cc23)cc1 | -6.88% |  |
| Cc1ccc(S(=O)(=O)N2CCN(c3ncnc4ccccc34)CC2)cc1 |  | inactive |
| COc1ccc(OC)c(Cc2cnc3nc(N)nc(N)c3c2C)c1 | -13.1% |  |
| O=C(Nc1ccncc1)c1c(F)cccc1F | -5.15% |  |
| O=C(Nc1ccc(Br)cn1)C1CCN(S(=O)(=O)c2cccs2)CC1 | -0.549% |  |
| O=C(CCC(=O)N1CCN(S(=O)(=O)c2ccc(Cl)cc2)CC1)NCc1cccc(C(F)(F)F)c1 | -20.4% |  |
| Cc1cc(C(=O)NC2CCCc3c2cnn3-c2cccc(C)c2C)c(C)o1 (stereo unspecified) | -15.6% |  |
| CCOC(=O)c1cnc(-n2nc(C)cc2C)nc1NNc1cc(C)nc(-c2ccccc2)n1 | -16.4% |  |
| COc1ccc(N2CCN(C(=O)CSCc3nc(-c4ccccc4Cl)oc3C)CC2)cc1 | -16.2% |  |
| CCCOc1ccc(Cc2c(Cl)nc(SC)nc2NC)cc1 | 7.6% |  |
| O=c1[nH]c(SCc2cccc(F)c2)nc2ccccc12 | 7.99% |  |
| O=C(CSc1nnc2c(n1)[nH]c1ccccc12)NC1CCCCC1 | -1.2% |  |
| CCCN(c1ccc(C(C)C)cc1)S(=O)(=O)c1c(C)[nH]c(=O)[nH]c1=O | -10.9% |  |
| CC1CCN(S(=O)(=O)c2ccc(NC(=O)C3CC(=O)N(c4ccccc4)C3)cc2)CC1 (stereo unspecified) | -2.32% |  |
| CCCOc1ccc(C(=O)Nc2ccc3oc(-c4cccc(Cl)c4Cl)nc3c2)cc1 | 0.327% |  |
| c1ccc(C(=NNc2nc3ccccc3s2)c2ccccn2)cc1 | -27.2% |  |
| CCNS(=O)(=O)c1ccc(CCC(=O)N2CCN(c3cc(Cl)ccc3C)CC2)cc1 | -12.7% |  |
| Cc1c(Cl)cccc1NC(=O)Cn1cc(C(=O)c2cccs2)c2ccccc21 | -25.4% |  |
